# Data published in ChEMBL document CHEMBL2218924, “A broad activity screen in support of a chemogenomic map for kinase signalling research and drug discovery” (Biochem J, 2013).
# How the values were obtained:
# [1] = molecular target: T1, Ephrin type-B receptor 3 (Homo sapiens) (UniProt P54753); details: at 10 µM
# T1 sequence (whole entry): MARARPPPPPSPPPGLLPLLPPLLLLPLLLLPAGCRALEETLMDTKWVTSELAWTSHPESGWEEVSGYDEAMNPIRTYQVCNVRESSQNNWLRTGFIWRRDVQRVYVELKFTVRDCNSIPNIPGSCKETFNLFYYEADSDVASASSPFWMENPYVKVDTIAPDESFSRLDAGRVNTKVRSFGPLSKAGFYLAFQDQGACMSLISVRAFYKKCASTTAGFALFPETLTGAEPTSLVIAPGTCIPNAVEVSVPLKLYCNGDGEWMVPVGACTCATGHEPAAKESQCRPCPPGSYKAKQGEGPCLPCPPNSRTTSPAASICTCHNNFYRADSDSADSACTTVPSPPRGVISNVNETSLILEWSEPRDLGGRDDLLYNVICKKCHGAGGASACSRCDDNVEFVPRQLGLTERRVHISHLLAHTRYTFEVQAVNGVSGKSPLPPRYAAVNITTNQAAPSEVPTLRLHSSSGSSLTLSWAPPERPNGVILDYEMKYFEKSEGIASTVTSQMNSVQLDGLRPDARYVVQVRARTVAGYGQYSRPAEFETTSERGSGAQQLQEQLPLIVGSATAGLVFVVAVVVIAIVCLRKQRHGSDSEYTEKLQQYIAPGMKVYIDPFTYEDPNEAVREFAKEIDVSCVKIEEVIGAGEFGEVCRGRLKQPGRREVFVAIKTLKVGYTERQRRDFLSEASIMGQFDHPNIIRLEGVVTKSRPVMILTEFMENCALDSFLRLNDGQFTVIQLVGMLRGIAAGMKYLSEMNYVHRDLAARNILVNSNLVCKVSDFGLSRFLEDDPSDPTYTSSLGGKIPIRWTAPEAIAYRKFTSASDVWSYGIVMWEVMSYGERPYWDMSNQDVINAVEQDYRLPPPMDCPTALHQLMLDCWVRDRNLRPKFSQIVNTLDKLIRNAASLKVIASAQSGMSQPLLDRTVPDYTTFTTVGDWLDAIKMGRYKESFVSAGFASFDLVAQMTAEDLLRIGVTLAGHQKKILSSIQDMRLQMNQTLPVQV
# [2] = molecular target: T2, Ephrin type-B receptor 4 (Homo sapiens) (UniProt P54760); details: at 1 µM
# T2 sequence (whole entry): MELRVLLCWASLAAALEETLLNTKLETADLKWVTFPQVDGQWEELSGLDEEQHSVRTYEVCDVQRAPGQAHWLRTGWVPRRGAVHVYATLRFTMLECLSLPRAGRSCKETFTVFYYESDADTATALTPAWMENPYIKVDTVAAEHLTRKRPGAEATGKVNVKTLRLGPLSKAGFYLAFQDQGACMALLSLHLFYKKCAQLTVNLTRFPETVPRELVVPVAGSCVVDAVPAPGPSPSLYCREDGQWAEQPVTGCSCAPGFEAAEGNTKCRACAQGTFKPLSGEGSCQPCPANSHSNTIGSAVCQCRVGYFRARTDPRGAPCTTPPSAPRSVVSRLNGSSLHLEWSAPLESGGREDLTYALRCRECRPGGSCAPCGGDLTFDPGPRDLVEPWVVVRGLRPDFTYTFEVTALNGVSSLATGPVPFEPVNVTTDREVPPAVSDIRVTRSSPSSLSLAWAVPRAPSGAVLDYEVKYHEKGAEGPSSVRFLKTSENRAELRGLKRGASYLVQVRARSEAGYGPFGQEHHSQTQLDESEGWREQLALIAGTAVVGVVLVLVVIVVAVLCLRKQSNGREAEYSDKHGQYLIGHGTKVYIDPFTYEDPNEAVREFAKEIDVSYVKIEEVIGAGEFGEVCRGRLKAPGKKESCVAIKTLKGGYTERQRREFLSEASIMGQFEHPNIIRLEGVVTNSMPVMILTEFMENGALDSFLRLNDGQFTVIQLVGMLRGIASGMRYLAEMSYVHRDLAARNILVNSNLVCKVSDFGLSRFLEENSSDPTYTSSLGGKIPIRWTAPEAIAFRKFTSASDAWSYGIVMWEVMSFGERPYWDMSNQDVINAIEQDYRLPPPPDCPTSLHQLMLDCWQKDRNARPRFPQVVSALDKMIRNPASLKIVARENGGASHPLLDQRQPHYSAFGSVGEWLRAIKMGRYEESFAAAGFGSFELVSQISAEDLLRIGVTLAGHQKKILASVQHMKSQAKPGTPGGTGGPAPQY
# [3] = molecular target: T2, Ephrin type-B receptor 4 (Homo sapiens); details: at 10 µM
# [4] = molecular target: Focal adhesion kinase 1 (Homo sapiens) (UniProt Q05397); details: at 1 µM
# [5] = molecular target: T3, Ephrin type-A receptor 3 (Homo sapiens) (UniProt P29320); details: at 10 µM
# T3 sequence (whole entry): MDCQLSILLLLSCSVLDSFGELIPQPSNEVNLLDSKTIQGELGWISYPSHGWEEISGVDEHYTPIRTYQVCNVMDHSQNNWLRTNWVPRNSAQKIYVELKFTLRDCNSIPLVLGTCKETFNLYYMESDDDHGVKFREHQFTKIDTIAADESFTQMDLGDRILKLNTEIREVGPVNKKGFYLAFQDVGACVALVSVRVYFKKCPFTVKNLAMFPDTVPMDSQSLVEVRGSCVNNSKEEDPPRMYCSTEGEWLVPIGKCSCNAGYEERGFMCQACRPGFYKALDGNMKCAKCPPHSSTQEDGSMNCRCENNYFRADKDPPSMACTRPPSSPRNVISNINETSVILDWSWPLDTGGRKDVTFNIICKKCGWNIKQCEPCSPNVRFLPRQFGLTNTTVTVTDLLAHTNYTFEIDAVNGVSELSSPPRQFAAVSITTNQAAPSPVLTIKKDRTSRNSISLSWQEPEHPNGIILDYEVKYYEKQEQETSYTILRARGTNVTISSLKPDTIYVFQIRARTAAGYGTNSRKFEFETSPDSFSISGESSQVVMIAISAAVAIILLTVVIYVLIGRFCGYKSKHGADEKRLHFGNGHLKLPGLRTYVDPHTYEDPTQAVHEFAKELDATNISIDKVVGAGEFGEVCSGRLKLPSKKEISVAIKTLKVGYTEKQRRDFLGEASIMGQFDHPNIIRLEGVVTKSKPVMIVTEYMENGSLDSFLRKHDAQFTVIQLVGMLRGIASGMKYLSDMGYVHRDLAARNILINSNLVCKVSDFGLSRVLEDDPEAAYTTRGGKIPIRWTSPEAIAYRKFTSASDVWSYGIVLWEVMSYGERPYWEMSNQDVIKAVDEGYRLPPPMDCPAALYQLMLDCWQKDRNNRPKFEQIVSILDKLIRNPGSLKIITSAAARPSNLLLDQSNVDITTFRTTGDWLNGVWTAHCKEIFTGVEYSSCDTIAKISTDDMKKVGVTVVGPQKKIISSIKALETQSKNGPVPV
# [6] = molecular target: T4, Ephrin type-A receptor 8 (Homo sapiens) (UniProt P29322); details: at 1 µM
# T4 sequence (whole entry): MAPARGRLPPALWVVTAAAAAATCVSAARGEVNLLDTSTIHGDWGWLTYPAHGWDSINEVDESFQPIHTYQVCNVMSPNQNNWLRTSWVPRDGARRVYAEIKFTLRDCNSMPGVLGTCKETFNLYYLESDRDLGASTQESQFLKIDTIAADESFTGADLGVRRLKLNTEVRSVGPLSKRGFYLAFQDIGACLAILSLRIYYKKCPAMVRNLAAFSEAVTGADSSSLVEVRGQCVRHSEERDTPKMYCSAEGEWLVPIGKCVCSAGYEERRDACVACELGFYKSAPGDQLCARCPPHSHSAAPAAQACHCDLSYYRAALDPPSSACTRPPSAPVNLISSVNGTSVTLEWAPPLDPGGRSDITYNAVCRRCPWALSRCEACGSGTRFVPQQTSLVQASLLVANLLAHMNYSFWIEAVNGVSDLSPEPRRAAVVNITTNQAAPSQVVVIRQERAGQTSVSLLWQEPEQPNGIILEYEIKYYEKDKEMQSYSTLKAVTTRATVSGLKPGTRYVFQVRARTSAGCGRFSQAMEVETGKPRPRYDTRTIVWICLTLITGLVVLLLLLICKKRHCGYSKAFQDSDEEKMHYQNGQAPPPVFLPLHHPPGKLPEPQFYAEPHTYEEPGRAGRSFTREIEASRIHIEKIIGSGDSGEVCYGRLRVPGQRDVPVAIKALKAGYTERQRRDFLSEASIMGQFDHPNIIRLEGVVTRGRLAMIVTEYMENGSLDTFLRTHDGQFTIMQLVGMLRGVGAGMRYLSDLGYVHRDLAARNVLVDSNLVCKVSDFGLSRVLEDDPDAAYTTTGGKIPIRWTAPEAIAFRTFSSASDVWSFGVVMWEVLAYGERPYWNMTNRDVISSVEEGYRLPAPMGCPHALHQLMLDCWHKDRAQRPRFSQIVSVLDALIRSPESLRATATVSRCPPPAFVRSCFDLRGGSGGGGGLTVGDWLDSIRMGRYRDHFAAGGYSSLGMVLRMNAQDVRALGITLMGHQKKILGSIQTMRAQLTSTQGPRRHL
# [7] = molecular target: T4, Ephrin type-A receptor 8 (Homo sapiens); details: at 10 µM
# [8] = molecular target: T5, Ephrin type-B receptor 1 (Homo sapiens) (UniProt P54762); details: at 10 µM
# T5 sequence (whole entry): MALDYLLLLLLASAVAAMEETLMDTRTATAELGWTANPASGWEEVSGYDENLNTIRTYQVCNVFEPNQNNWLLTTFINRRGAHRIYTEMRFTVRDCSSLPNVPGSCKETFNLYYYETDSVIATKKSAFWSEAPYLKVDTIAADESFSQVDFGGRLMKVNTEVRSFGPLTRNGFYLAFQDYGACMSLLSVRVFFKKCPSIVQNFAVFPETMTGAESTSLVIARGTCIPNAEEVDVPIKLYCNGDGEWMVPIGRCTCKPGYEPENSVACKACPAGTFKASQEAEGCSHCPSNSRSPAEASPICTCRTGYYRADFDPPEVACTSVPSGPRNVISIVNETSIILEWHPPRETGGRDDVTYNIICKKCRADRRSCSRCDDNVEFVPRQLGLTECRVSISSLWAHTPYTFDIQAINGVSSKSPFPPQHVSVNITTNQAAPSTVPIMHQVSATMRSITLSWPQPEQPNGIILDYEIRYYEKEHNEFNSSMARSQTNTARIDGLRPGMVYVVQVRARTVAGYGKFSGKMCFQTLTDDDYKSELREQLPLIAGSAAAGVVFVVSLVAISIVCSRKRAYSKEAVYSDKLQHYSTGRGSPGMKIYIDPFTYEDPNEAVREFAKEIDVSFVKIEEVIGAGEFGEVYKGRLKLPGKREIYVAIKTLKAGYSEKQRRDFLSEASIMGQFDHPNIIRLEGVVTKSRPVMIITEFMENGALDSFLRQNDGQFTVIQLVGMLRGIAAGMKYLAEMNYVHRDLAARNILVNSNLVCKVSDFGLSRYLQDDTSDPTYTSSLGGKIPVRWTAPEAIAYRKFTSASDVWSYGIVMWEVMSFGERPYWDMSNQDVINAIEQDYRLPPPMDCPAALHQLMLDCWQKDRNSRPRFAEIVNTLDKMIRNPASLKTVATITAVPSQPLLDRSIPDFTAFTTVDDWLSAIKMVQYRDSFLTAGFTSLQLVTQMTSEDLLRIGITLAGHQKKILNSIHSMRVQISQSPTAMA
# [9] = molecular target: Receptor tyrosine-protein kinase erbB-4 (Homo sapiens) (UniProt Q15303); details: at 1 µM
# [10] = molecular target: Receptor tyrosine-protein kinase erbB-4 (Homo sapiens) (UniProt Q15303); details: at 10 µM
# [11] = molecular target: T6, Ephrin type-B receptor 2 (Homo sapiens) (UniProt P29323); details: at 10 µM
# T6 sequence (whole entry): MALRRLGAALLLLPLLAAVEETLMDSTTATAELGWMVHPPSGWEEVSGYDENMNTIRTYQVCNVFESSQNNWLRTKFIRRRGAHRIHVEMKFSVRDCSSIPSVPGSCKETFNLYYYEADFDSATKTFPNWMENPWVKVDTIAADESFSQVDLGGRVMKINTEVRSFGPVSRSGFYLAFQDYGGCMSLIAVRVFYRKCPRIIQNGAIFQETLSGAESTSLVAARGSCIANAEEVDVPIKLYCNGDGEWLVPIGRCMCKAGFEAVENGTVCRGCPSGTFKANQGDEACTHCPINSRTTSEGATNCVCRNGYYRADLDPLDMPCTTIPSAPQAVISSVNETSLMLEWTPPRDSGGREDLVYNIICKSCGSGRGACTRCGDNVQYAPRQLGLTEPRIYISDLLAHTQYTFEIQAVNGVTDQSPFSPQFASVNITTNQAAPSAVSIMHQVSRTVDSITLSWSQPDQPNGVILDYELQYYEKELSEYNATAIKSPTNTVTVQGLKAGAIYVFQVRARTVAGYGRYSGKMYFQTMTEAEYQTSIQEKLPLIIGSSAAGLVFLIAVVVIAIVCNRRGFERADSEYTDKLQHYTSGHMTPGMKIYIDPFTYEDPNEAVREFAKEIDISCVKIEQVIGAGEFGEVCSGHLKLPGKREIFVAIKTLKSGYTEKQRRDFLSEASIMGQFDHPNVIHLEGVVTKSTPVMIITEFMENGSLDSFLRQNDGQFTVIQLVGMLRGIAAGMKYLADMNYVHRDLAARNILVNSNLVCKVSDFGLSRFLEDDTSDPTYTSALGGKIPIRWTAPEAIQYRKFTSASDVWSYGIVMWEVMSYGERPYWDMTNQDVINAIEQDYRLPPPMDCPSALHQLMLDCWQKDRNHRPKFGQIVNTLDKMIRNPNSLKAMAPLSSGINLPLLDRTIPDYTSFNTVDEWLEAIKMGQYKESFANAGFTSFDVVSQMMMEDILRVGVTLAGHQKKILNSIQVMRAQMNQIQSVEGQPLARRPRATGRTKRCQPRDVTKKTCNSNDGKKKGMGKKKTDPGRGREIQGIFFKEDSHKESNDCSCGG
# [12] = molecular target: T1, Ephrin type-B receptor 3 (Homo sapiens); details: at 1 µM
# Focal adhesion kinase 1 (Homo sapiens), sequence (Q05397 2-1052 limits assumed): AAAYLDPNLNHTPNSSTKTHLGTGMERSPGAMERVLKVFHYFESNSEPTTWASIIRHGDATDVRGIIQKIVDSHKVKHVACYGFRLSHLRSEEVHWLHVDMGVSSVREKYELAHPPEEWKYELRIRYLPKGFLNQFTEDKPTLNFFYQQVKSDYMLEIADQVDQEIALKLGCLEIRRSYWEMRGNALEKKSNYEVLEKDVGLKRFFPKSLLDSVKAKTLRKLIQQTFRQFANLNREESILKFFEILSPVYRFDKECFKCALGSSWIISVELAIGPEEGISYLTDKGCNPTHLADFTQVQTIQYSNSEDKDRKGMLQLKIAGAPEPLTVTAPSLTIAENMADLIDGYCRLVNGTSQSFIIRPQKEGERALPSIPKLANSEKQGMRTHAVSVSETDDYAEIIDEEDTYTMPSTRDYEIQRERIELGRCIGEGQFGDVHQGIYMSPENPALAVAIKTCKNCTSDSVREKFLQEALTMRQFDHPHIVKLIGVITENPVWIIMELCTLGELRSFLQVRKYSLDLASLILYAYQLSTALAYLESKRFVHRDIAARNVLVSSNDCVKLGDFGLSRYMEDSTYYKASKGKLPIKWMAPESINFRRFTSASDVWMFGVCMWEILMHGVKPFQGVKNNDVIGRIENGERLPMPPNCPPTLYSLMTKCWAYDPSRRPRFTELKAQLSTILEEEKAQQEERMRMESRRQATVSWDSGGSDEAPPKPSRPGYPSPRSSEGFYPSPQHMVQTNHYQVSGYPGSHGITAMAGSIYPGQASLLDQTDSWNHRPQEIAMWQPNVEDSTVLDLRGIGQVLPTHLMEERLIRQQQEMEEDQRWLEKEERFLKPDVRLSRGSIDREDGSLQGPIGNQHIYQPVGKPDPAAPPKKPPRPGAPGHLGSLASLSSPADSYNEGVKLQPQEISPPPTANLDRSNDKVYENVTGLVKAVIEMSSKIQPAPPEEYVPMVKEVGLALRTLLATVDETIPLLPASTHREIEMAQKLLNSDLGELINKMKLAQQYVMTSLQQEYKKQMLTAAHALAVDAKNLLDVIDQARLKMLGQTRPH
# Receptor tyrosine-protein kinase erbB-4 (Homo sapiens), sequence (Q15303 whole entry): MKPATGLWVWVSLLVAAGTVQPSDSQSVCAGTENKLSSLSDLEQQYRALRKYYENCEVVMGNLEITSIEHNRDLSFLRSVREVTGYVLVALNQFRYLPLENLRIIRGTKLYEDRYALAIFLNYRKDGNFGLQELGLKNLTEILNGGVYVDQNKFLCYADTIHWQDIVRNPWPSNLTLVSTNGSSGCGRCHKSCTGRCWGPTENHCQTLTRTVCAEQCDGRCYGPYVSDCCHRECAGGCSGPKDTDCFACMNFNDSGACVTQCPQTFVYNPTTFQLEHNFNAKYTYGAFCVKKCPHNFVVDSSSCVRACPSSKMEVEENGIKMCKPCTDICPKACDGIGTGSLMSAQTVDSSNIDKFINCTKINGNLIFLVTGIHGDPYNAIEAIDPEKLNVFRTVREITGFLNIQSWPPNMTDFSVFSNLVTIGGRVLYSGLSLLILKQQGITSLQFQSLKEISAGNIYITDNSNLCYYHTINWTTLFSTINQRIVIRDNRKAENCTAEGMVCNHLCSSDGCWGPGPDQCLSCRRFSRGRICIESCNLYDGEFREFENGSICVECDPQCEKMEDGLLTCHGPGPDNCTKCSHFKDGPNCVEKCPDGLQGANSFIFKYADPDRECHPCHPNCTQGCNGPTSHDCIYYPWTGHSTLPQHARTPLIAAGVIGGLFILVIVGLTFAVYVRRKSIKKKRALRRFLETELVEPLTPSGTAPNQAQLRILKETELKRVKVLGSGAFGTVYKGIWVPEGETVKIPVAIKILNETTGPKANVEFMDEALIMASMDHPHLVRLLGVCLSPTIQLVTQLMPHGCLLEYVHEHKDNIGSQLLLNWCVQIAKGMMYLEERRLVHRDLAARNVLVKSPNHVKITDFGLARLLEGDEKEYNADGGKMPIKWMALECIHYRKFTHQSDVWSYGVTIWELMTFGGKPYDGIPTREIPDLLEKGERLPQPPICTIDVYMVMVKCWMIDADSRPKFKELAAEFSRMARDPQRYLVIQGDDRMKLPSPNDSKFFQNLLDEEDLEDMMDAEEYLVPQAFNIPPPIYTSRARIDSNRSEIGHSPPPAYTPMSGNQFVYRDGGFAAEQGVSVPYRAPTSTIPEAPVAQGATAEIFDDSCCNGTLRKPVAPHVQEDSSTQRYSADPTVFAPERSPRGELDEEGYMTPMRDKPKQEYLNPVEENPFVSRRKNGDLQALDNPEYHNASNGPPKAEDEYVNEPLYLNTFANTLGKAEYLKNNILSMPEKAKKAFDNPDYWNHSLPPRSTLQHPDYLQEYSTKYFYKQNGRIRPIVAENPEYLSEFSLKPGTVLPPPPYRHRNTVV
compound,measurement,setting,value
O=C(Nc1ccc(Cl)cc1)c1ccccc1NCc1ccncc1,residual activity,[1],125%
same,residual activity,[2],117%
same,residual activity,[3],131%
same,residual activity,[4],143%
CC(C)(C)c1nc2c3ccc(F)cc3c3c(=O)[nH]ccc3c2[nH]1,residual activity,[5],72%
same,residual activity,[6],103%
same,residual activity,[7],103%
same,residual activity,[8],99%
same,residual activity,[4],51%
CCN1/C(=C/C(C)=O)Sc2ccc(OC)cc21,residual activity,[9],75%
same,residual activity,[10],69%
CN([C@@H](Cc1ccc(OS(=O)(=O)c2cccc3cnccc23)cc1)C(=O)N1CCN(c2ccccc2)CC1)S(=O)(=O)c1cccc2cnccc12,residual activity,[11],131%
same,residual activity,[12],116% (inactive)
same,residual activity,[4],119%
